In PubChem BioAssay (NCI) one finds growth data, which are given here for 38 compounds.

This is part of a sample that, as a whole, favours compounds with a hit. Of some 83,000 tested, about 20% had one in any assay.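 Cells were grown in 96-well plates and exposed to the test compound at a single concentration for 48 hours; results are reported as percent growth, with values below 10 considered active.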 Calls of active or inactive are those of the source.

The subject of one assay is OVCAR-3 ovarian. In words: NCI-60 one-dose screen, 48 h (100 = growth as untreated, 0 = no growth, -100 = all killed). As to conditions: 10 µM unless noted.
For `CCN1C(=O)N(CC)C2NNC(Sc3c(C(=O)O)c4ccccc4n(CCC(C)C)c3=O)=NC21` (centres undefined), the growth was -25.4% (active).
For `COc1ccc2[nH]c(O)c(N=Nc3nc(-c4ccc(Cl)cc4)cs3)c2c1`, the growth is -90.4% (active).
For the compound `CC[C@]12C=CCN3CC[C@@]4(c5ccc(OC)cc5N(C)[C@H]4[C@@](O)(C(=O)OC)[C@@H]1OC(=O)CCCC[P+](c1ccc(F)cc1)(c1ccc(F)cc1)c1ccc(F)cc1)[C@@H]32`, the growth was 12.6% (inactive).
On the same count and under the same terms, then `COc1cccc(/C=C/c2nc3ccccc3c(=O)n2CC(=O)Nc2ccccc2)c1`, with 74.6% (inactive); and `O=C(c1ccc(Cl)cc1)C1[C@H](c2ccccc2Cl)[C@@H](c2ccccc2)NC12C(=O)Nc1ccc(Br)cc12` (some centres undefined), with -48.3% (active); and `O=C(CSc1nnc(-c2ccc(-c3nc4ccc(Cl)cc4[nH]3)cc2)o1)Nc1ccc(Cl)cc1`, with 5.34% (active).
On to `N#Cc1c(NC(=O)N2CCOCC2)n(-c2ccc(OC(F)(F)F)cc2)c2cc(F)ccc12`, for which the growth was 111% (inactive).
Same read-out and setting: then `O=C(N/N=C/c1ccc(Cl)o1)c1[nH]c2ccc(Br)cc2c1-c1ccccc1`, with -11.3% (active); and `CC1=C(C(=O)OCc2ccccc2)C(c2cccc3ccccc23)n2c(nc3ccccc32)N1` (centres undefined), with -6.62% (active).
Still for that read-out and setting: then `CC1=NN(C2=NC(=O)C(CC(=O)Nc3ccccc3C(F)(F)F)S2)C(c2ccc(N(C)C)cc2)C1` (centres undefined), with 44.9% (inactive); and `CN1C(=O)C2(C(C#N)=C(c3ccc(Cl)cc3)Nc3c2c(-c2ccccc2)nn3-c2ccccc2)c2ccccc21` (centres undefined), with 112% (inactive).
For the compound `O=[N+]([O-])c1cccc(-c2nnc3c(/C=C/c4ccc(F)cc4)nc4ccccc4n23)c1`, the growth was 116% (inactive).
In the case of `COC(=O)c1cc(C(C)=O)n2c3ccccc3c3ccccc3c12`, the growth is 73.4% (inactive).
Regarding `CCCCCCCOc1ccc(S(=O)(=O)Nc2ccc(C)c(F)c2C(=O)O)cc1`, the growth was 99.9% (inactive).
The same measure, in the same setting: then `COc1ccc2[nH]cc(-c3cc4nc(-c5cn(C)c6ncc(Br)cc56)cc(N)n4n3)c2c1`, with -67.3% (active); and `COc1ccc2c(c1)N=c1c-2cc2c(O)[nH]c(=S)n2c1=O`, with 33.8% (inactive); and `CC(C)C[C@H](NC(=O)[C@@H]1CCCCCCCCCCC(=O)N[C@@H](CC(=O)N2CCC[C@@H]2C2CCCC2)C(=O)N1)B(O)O`, with -46.5% (active).
On the same count and under the same terms, then `O=C1NC(=S)/C(=C/c2cn(-c3ccccc3)nc2-c2ccccc2)S1`, with 36.7% (inactive); and `CN(C)C(=O)c1cc(-c2ccc3ncnc(N4CCc5cc(F)c(Cl)cc54)c3c2)cnc1N`, with -58.1% (active); and `N#C/C(=C/c1ccc(Cl)cc1)c1nnc(NC(=O)c2ccc(-n3c(=O)[nH]c4ccccc4c3=O)cc2)s1`, with 84.6% (inactive).
The same measure, in the same setting: to `COc1c(B(O)O)cc(F)cc1-c1nc2c(F)cc3[nH]ncc3c2c2c1CCCC2` belongs 18.6% (inactive); to `O=C(CSc1nc2sc3c(c2c(=O)n1-c1ccc(Cl)cc1)CCCC3)NNC(=O)c1ccc(Br)cc1`, 112% (inactive).
In the case of `CN(C)c1ccc(/C=C/c2n(Cc3ccc4ccccc4c3)c3ccccc3[n+]2Cc2ccc3ccccc3c2)cc1`, the growth is -45.2% (active).
In the case of `COc1ccc2[nH]c(=O)cc(-n3ncc(C(=O)/C=C/c4cc(OC)c(OC)c(OC)c4)c3C)c2c1`, the growth was -34.6% (active).
On the same count and under the same terms, then `COc1ccc(C(=O)C[n+]2cccc3c4ccccc4ccc32)cc1`, with 51.7% (inactive); and `CN1CCc2c(sc3ncnc(N/N=C/c4cccc(Cl)c4Cl)c23)C1`, with 25.1% (inactive); and `COc1ccc2[nH]c(O)c(N=Nc3nc(-c4ccccc4)cs3)c2c1`, with -2.28% (active).
On the same count and under the same terms, then `COc1ccc(N=Nc2c(N)nn3c(N)c(C#N)c(-c4ccc(F)cc4)nc23)cc1`, with 103% (inactive); and `C=CCSc1nnc(-c2ccc(-c3nc4ccccc4[nH]3)cc2)o1`, with 91.5% (inactive).
On the same count and under the same terms, to `Cc1oc(-c2ccccc2)nc1CN[C@@H]1C[C@@H]2C[C@H]([C@H]1C)C2(C)C` belongs 84.4% (inactive); to `COc1ccc(NC2=C(I)C(=O)C(C)=C(C)C2=O)cc1`, -17.1% (active).

In a further assay the test system is HS 578T breast. Described as above. As to conditions: 10 µM unless noted.
In the case of `O=C(Nc1nc2ccccc2s1)Nc1ccccc1Cl`, the growth was 22.7% (inactive).
Still for that read-out and setting: to `Cc1ccc(C(=O)Nc2cc(-n3ccnc3C)cc(C(F)(F)F)c2)cc1C#Cc1cnc2cccnn12` belongs -25.9% (active); to `O=C(c1ccc(O)cc1)C1[C@H](c2ccc(Cl)cc2)[C@@H](c2ccccc2)NC12C(=O)Nc1ccccc12` (some centres undefined), -11.8% (active).
Still for that read-out and setting: to `COc1ccc(-c2nc3ccc(-c4nnc(SCC(=O)Nc5ccc(/C(C)=N\O)cc5)o4)cc3[nH]2)cc1` belongs 6.55% (active).
In the case of `C[C@H]1[C@@H](CC(=O)N[C@@H](Cc2coc3ccccc23)B(O)O)O[C@@H]2OC3(C)CC[C@H]4[C@H](C)CC[C@@H]1[C@@]24O3`, the growth was -0.841% (active).
For `Cc1cc(C(NC(=O)C2CC3(CC(Nc4cccc5c4C(=O)N(C4CCC(=O)NC4=O)C5=O)C3)C2)c2ccc3c(c2)OC(F)(F)O3)c(O)c2ncccc12` (centres undefined), the growth was 29.3% (inactive).
Take `NC(=O)c1ccc(-c2ccc3ncnc(N4CCc5cc(F)c(Cl)cc54)c3c2)cn1`: the growth is 55.4% (inactive).
As to `CCN1C(=O)N(CC)C2NNC(Sc3c(C(=O)O)c4ccccc4n(CCC(C)C)c3=O)=NC21` (centres undefined), the growth is -14.6% (active).
Still for that read-out and setting: to `COc1ccc2[nH]c(O)c(N=Nc3nc(-c4ccc(Cl)cc4)cs3)c2c1` belongs 9.33% (active); to `CC[C@]12C=CCN3CC[C@@]4(c5ccc(OC)cc5N(C)[C@H]4[C@@](O)(C(=O)OC)[C@@H]1OC(=O)CCCC[P+](c1ccc(F)cc1)(c1ccc(F)cc1)c1ccc(F)cc1)[C@@H]32`, -2.23% (active); to `COc1cccc(/C=C/c2nc3ccccc3c(=O)n2CC(=O)Nc2ccccc2)c1`, 3.02% (active).
The same measure, in the same setting: to `O=C(c1ccc(Cl)cc1)C1[C@H](c2ccccc2Cl)[C@@H](c2ccccc2)NC12C(=O)Nc1ccc(Br)cc12` (some centres undefined) belongs -36% (active); to `O=C(CSc1nnc(-c2ccc(-c3nc4ccc(Cl)cc4[nH]3)cc2)o1)Nc1ccc(Cl)cc1`, 14.1% (inactive); to `N#Cc1c(NC(=O)N2CCOCC2)n(-c2ccc(OC(F)(F)F)cc2)c2cc(F)ccc12`, 102% (inactive).
The same measure, in the same setting: then `O=C(N/N=C/c1ccc(Cl)o1)c1[nH]c2ccc(Br)cc2c1-c1ccccc1`, with 3.22% (active).
Consider `CC1=C(C(=O)OCc2ccccc2)C(c2cccc3ccccc23)n2c(nc3ccccc32)N1` (centres undefined), for which the growth was 5.52% (active).
Same read-out and setting: to `CC1=NN(C2=NC(=O)C(CC(=O)Nc3ccccc3C(F)(F)F)S2)C(c2ccc(N(C)C)cc2)C1` (centres undefined) belongs 43.8% (inactive).
On the same count and under the same terms, to `CN1C(=O)C2(C(C#N)=C(c3ccc(Cl)cc3)Nc3c2c(-c2ccccc2)nn3-c2ccccc2)c2ccccc21` (centres undefined) belongs 65.3% (inactive); to `O=[N+]([O-])c1cccc(-c2nnc3c(/C=C/c4ccc(F)cc4)nc4ccccc4n23)c1`, 47.9% (inactive); to `COC(=O)c1cc(C(C)=O)n2c3ccccc3c3ccccc3c12`, 29.8% (inactive).
Same read-out and setting: to `CCCCCCCOc1ccc(S(=O)(=O)Nc2ccc(C)c(F)c2C(=O)O)cc1` belongs 87.8% (inactive); to `COc1ccc2[nH]cc(-c3cc4nc(-c5cn(C)c6ncc(Br)cc56)cc(N)n4n3)c2c1`, -27.8% (active).
Regarding `COc1ccc2c(c1)N=c1c-2cc2c(O)[nH]c(=S)n2c1=O`, the growth was 21.5% (inactive).
With `CC(C)C[C@H](NC(=O)[C@@H]1CCCCCCCCCCC(=O)N[C@@H](CC(=O)N2CCC[C@@H]2C2CCCC2)C(=O)N1)B(O)O`, the growth is 3.6% (active).
Same read-out and setting: to `O=C1NC(=S)/C(=C/c2cn(-c3ccccc3)nc2-c2ccccc2)S1` belongs 8.03% (active); to `CN(C)C(=O)c1cc(-c2ccc3ncnc(N4CCc5cc(F)c(Cl)cc54)c3c2)cnc1N`, -44.2% (active); to `N#C/C(=C/c1ccc(Cl)cc1)c1nnc(NC(=O)c2ccc(-n3c(=O)[nH]c4ccccc4c3=O)cc2)s1`, 34.1% (inactive).
Still for that read-out and setting: to `COc1c(B(O)O)cc(F)cc1-c1nc2c(F)cc3[nH]ncc3c2c2c1CCCC2` belongs 11.4% (inactive); to `O=C(CSc1nc2sc3c(c2c(=O)n1-c1ccc(Cl)cc1)CCCC3)NNC(=O)c1ccc(Br)cc1`, 56.7% (inactive); to `CN(C)c1ccc(/C=C/c2n(Cc3ccc4ccccc4c3)c3ccccc3[n+]2Cc2ccc3ccccc3c2)cc1`, -46.3% (active).
Still for that read-out and setting: then `COc1ccc2[nH]c(=O)cc(-n3ncc(C(=O)/C=C/c4cc(OC)c(OC)c(OC)c4)c3C)c2c1`, with 57.3% (inactive); and `COc1ccc(C(=O)C[n+]2cccc3c4ccccc4ccc32)cc1`, with 58.9% (inactive).
For `CN1CCc2c(sc3ncnc(N/N=C/c4cccc(Cl)c4Cl)c23)C1`, the growth was 38.2% (inactive).
Same read-out and setting: to `COc1ccc2[nH]c(O)c(N=Nc3nc(-c4ccccc4)cs3)c2c1` belongs 41.6% (inactive); to `COc1ccc(N=Nc2c(N)nn3c(N)c(C#N)c(-c4ccc(F)cc4)nc23)cc1`, 20.6% (inactive).
On the same count and under the same terms, then `C=CCSc1nnc(-c2ccc(-c3nc4ccccc4[nH]3)cc2)o1`, with 79% (inactive); and `Cc1oc(-c2ccccc2)nc1CN[C@@H]1C[C@@H]2C[C@H]([C@H]1C)C2(C)C`, with 69.2% (inactive).
Same read-out and setting: then `COc1ccc(NC2=C(I)C(=O)C(C)=C(C)C2=O)cc1`, with 85.6% (inactive).
